The results in this text go back to PubChem BioAssay (NCATS).

Assay [1] deals with Lysosomal acid glucosylceramidase (Homo sapiens) (UniProt P04062). The experiment in a line: Glucocerebrosidase-p2 (AID 348; in the data active = potency below about 10 µM; note: potency is the fitted concentration of half-maximal effect). Conditions: purified GBA, blue fluorogenic substrate, 40 min. The essentials:
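Normal human glucocerebrosidase (0.2 nM) with blue fluorogenic substrate (80 uM final) in citrate/phosphate pH 5.9 with 10mM sodium taurocholate, 0.01% tween-20; 40 min RT, NaOH/glycine stop; fluorescence Ex 365/Em 440; AC50 from a titration from 0.6 nM upwards.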

Assay [2] is described as follows: AP1 Signaling Pathway (AID 357; active = well fitted curve in either direction with a large enough effect, not every such curve was filed as active;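 note: ME-180 reporter cells stimulated with EGF at its EC50 level; % is set by controls: 0 for no effect and ±100 for the full control effect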). The conditions noted are these: ME-180 AP-1-bla reporter, EGF-induced, beta-lactamase ratio, 5 h; at 7.69 µM (top of the series) unless noted. In a few lines:
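Titration-series screen for positive or negative modulators of EC50 EGF-induced signaling in ME-180 cells carrying an AP-1-driven beta-lactamase reporter. After 5 hours at 37 degrees Celsius, CCF4 460nm/530nm emission ratio gave %Activity; AC50 values derived.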

The nature of assay [3]: NFAT Signaling Pathway (AID 444; active = well fitted curve in either direction with a large enough effect, not every such curve was filed as active;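 note: carbachol stimulus at about its EC50 of 1 µM final; % is set by controls: 0 for no effect and ±100 for the full control effect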). The conditions noted are these: Jurkat NFAT-bla M1, carbachol, beta-lactamase ratio, 5 h; at 7.69 µM (top of the series) unless noted. The essentials: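 Read-out: CCF4 FRET ratio (460 nm/530 nm) after 1 h RT dye loading, used for %activity and AC50 from titration series. Cells: Jurkat NFAT-β-lactamase/M1 line, treated with compound plus 1 uM carbachol for 5 h, 37 °C.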

A short description of assay [4]: Stat Signaling Pathway (AID 446; active = well fitted curve in either direction with a large enough effect, not every such curve was filed as active;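 note: ME-180 cervical cancer cells given 40 pM IL-6 alongside compound; SIE-controlled beta-lactamase reporter measured as 460/530 nm FRET emission ratio; % is set by controls: 0 for no effect and ±100 for the full control effect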). Conditions: ME-180 SIE beta-lactamase reporter, IL-6 stimulated, 5 h; at 7.69 µM (top of the series) unless noted. The essentials:
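Overnight-plated ME-180 cells bearing a STAT Inducible Element beta-lactamase reporter; 5 h co-exposure to compound and 40 pM IL-6; values normalized to 300 pM IL-6 and 125 nM JAK inhibitor controls.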

The target of assay [5] is Glucocorticoid receptor (Homo sapiens) (UniProt P04150). The experiment in a line: GR-GFP Redistribution (AID 450;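 active = compounds whose dose series gives a full or clear partial fitted curve of increased nuclear translocation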; note: potency is the fitted concentration of half-maximal effect). Conditions: U2OS GR-GFP nuclear translocation, laser cytometry, 2 h.
Assay [6] shares this target. The experiment in a line: GR-EFC Redistribution (AID 451; calls by dose curve; note: potency is the fitted concentration of half-maximal effect). The conditions noted are these: CHO-K1 GR-EFC translocation, beta-gal luminescence, 2 h. In a few lines:
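Translocation of GR-ED fusion to nuclear EA restores b-gal, read by luminescence after 1 h room-temperature detection. Engineered CHO-K1 biosensor cells, 1,000/well, exposed 2 h at 37 C to titrations up to 46 uM final.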

Assay [7] concerns the target Mitogen-activated protein kinase 10 (Mus musculus) (UniProt Q61831). The experiment in a line: JNK3 AlphaScreen Assay (AID 530; active = well fitted curve in either direction with a large enough effect, not every such curve was filed as active;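 note: kinase came from lysate of stimulated human HepG2 cells; signal reports phosphorylation of biotinylated GST-cJun 1-79 at Ser73 with 10 µM ATP; % is set by controls: 0 for no effect and ±100 for the full control effect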). The conditions noted are these: JNK3 lysate, c-Jun phosphorylation; series mostly up to 57.1 µM. In a few lines: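 qHTS titrations with 15 min compound pre-incubation before adding ATP (10 uM final). Read-out: AlphaScreen of Ser73-phosphorylated biotin-GST-cJun using HepG2 lysate JNK3 activated by IL-1β and TNFα.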
Background: Bead proximity is the source of the signal in Alpha formats.

The target of assay [8] is 3',5'-cyclic-AMP phosphodiesterase 4B (Homo sapiens) (UniProt Q07343). Description: qHTS Assay for Inhibitors of PDE-IV (AID 607; active = well fitted activation curve with a large enough effect in the main read-out, with a control signal flat, not every such curve was filed as active; note: % of control where 0% means no effect). The conditions noted are these: HEK293 ACTOne CNG channel cells, membrane potential fluorescence; series mostly up to 22.9 µM. The essentials: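 Live HEK293 cells with a modified cyclic nucleotide-gated (CNG) channel report intracellular cAMP via membrane-potential dye fluorescence (ex 535/em 590 nm). Endogenous PDE-IV was targeted. Compounds were tested at up to 22.9 uM final; RO 20-1724 100 uM served as control.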
In general terms: qHTS replaces the single test concentration by a dilution series.

Assay [9] has as its target Cytochrome P450 3A4 (Homo sapiens) (UniProt P08684). The experiment in a line: qHTS Assay for Inhibitors and Substrates of Cytochrome P450 3A4 (AID 884). Note: potency is the fitted concentration of half-maximal effect; nearly all actives have a fitted effect of over 50% in size. The conditions noted are these: recombinant CYP3A4, Luciferin-PPXE luminescence; series mostly up to 57.1 µM. The essentials:
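Luminescent readout of luciferin produced by CYP3A4 (20 nM) dealkylation of Luciferin-PPXE, 25 uM (its KM). NADPH-driven reaction ran 60 min at RT after 10 min compound preincubation; data scaled to 57 uM ketoconazole as 100% inhibition.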

Assay [10] shares this target. Description: qHTS Assay for Activators of Cytochrome P450 3A4 (AID 885). Note: nearly all actives have a fitted effect of over 65% in size. Conditions: recombinant CYP3A4, Luciferin-PPXE luminescence, 60 min; series mostly up to 57.1 µM. In a few lines:
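Using 20nM recombinant human CYP3A4 in potassium phosphate (200mM), substrate Luciferin-PPXE at 25uM, luminescent luciferin detection followed a 60-min RT NADPH reaction; data scaled to 57 uM ketoconazole.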

Assay [11] is described as follows: qHTS Assay for Lipid Storage Modulators (AID 1519; calls by dose curve). Conditions: Drosophila S3 cells, BODIPY lipid droplet/cell ratio, laser cytometry, cells loaded with oleic acid; for activity change, negative = inhibition: at 57.5 µM (top of the series). The essentials: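 Cells seeded at 5,000 per well were treated with compounds over a concentration series and loaded with oleic acid (400 uM, as added). Lipid droplet fluorescence (488 nm excitation, 500-530 nm channel) was read by laser-scanning cytometry and normalized to 20 uM Triacsin C.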

In assay [12] the target is Dual specificity protein kinase CLK4 (Homo sapiens) (UniProt Q9HAZ1). The experiment in a line: qHTS Assay for Inhibitors of CDC-like Kinase 4 (Kinase-Glo Assay) (AID 1770). Note: % is set by controls: 0 for no effect and ±100 for the full control effect; nearly all actives have a fitted effect of over 65% in size. The conditions noted are these: recombinant Clk4, Kinase-Glo ATP depletion luminescence; series mostly up to 66.7 µM. The essentials: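 Inhibition was judged from remaining ATP, measured by Ultra-Glo luciferase bioluminescence after Clk4 (25 nM) had acted on RS peptide at 1 uM ATP for 4.5 hours, room temperature.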

Assay [13] has the same target. The experiment in a line: qHTS Assay for Inhibitors of CDC-like Kinase 4 (ADP-Glo Assay) (AID 1771). Note: % is set by controls: 0 for no effect and ±100 for the full control effect; nearly all actives have a fitted effect of over 70% in size. The conditions noted are these: recombinant CLK4, ADP-Glo luminescence; series mostly up to 80 µM. The essentials:
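Compounds are pin-transferred onto substrate mix (100 uM RS peptide, 1 uM ATP), then 25 nM Clk4 is added. After 1 hr at room temperature, ADP-Glo reagent runs 45 min, detection reagent 30 min, then luminescence is read.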

Assay [14] has the same target. Description: qHTS Assay for Inhibitors of CDC-like Kinase 4 (ADP-FP Assay) (AID 1795).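 Note: recombinant human CLK4 phosphorylating RS repeat peptide at 1 µM ATP; % is set by controls: 0 for no effect and ±100 for the full control effect; nearly all actives have a fitted effect of over 60% in size.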 The conditions noted are these: Transcreener ADP fluorescence polarization; series mostly up to 50 µM. In a few lines:
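Inhibition of ADP formation by 6.25 nM Clk4 is measured using 1 uM ATP and 100 uM RS repeat peptide over one hour. Produced ADP displaces a fluorescent tracer from antibody, lowering polarization.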

For assay [15], the target named is Ubiquitin carboxyl-terminal hydrolase 1 (Homo sapiens) (UniProt O94782). Description: Inhibitors of USP1/UAF1: Pilot qHTS (AID 504865).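 Note: rhodamine fluorescence freed from ubiquitin-rhodamine substrate followed over time; top concentration of the series differs between compounds; % is set by controls: 0 for no effect and ±100 for the full control effect; nearly all actives have a fitted effect of over 35% in size.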 Conditions: purified USP1/UAF1, Ub-rhodamine cleavage fluorescence; series mostly up to 54.9 µM. In a few lines: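 Kinetic fluorescence assay: 1nM USP1/UAF1, 15 min compound preincubation, then 150nM Ub-Rho; 480/540 nm.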
Assay [16] concerns the target Cytochrome P450 1A2 (Homo sapiens) (UniProt P05177). The experiment in a line: p450-cyp1a2 (AID 410; calls by dose curve; note: potency is the fitted concentration of half-maximal effect). The conditions noted are these: recombinant CYP1A2, luciferin-ME demethylation, luminescence; series mostly up to 57 µM. The essentials:
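O-Demethylation of luciferin 6' methyl ether by human CYP1A2 is monitored as luciferase luminescence. Substrate sits at Km (100uM); enzyme is 20nM. Values are scaled to 57 uM furafylline as maximal inhibition.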

Assay [17] in a line: qHTS Assay for Identification of Small Molecule Agonists for Hypoxia Response Element Signaling Pathway (AID 914; active = well fitted activation curve with a large enough effect in the signal ratio, with a control signal flat, not every such curve was filed as active; the % refers to the signal ratio; note: potency is the fitted concentration of half-maximal effect; for activation: % of control where 0% means no effect). The conditions noted are these: ME-180 (cervical carcinoma) HRE-bla reporter, beta-lactamase ratio, CoCl2, 17 h; activation: stronger effect = higher value. In a few lines:
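Compounds in a titration series were added to ME-180 reporter cells alongside an EC50 level of CoCl2. After 17 hours, beta-lactamase activity was read as the 460nm/530nm emission ratio of CCF4, giving AC50 values.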

[18] abbreviates: measured here: cell count channel max response.
Setting [19] is: measured here: lipid channel max response.

Records with an inconclusive call do not appear. The source made the active and inactive calls. Unless noted, calls come from the whole dose curve; as a rule, active = well fitted curve in the direction sought with a large enough effect; inconclusive = small, poorly fitted or top-dose-only effect, or another doubt; inactive = no such curve, though single readings can be large; an effect the other way counts as inactive or inconclusive. A value given as a limit tells only on which side of the number the result lay.

Sequence of Ubiquitin carboxyl-terminal hydrolase 1 (Homo sapiens) (O94782 whole entry, looked up): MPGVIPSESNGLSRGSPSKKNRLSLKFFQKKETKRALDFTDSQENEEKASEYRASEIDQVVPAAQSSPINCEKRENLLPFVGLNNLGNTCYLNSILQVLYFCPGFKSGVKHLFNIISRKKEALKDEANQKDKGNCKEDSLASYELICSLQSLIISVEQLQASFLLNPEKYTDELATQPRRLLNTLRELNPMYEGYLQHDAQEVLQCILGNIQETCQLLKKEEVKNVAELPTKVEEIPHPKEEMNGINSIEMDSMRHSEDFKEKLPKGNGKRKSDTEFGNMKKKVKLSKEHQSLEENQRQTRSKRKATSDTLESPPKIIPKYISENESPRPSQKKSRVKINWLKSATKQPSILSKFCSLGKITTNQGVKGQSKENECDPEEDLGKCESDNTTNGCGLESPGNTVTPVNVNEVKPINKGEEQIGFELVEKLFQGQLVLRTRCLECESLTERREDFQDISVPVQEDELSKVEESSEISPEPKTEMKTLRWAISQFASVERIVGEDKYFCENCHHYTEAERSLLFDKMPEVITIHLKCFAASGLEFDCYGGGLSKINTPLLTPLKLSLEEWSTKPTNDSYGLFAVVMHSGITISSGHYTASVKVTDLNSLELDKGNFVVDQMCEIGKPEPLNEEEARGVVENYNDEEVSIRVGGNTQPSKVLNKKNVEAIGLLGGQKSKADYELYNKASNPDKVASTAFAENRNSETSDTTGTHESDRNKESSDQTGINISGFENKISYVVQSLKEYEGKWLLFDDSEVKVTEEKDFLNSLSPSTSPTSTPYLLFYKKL
Sequence of Cytochrome P450 3A4 (Homo sapiens) (P08684 whole entry, looked up): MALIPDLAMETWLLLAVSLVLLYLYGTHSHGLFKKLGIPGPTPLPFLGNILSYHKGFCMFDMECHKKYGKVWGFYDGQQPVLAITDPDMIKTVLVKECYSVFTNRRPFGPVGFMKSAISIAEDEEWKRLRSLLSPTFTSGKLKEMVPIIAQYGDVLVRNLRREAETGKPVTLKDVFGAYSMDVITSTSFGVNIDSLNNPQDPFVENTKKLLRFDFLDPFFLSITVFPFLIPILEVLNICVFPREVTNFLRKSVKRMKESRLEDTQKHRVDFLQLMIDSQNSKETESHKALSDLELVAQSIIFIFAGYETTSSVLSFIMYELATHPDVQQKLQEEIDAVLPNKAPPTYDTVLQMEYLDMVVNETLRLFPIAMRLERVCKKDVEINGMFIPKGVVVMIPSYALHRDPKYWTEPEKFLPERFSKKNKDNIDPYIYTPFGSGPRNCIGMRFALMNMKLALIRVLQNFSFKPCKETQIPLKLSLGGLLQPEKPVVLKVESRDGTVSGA
Sequence of 3',5'-cyclic-AMP phosphodiesterase 4B (Homo sapiens) (Q07343 whole entry, looked up): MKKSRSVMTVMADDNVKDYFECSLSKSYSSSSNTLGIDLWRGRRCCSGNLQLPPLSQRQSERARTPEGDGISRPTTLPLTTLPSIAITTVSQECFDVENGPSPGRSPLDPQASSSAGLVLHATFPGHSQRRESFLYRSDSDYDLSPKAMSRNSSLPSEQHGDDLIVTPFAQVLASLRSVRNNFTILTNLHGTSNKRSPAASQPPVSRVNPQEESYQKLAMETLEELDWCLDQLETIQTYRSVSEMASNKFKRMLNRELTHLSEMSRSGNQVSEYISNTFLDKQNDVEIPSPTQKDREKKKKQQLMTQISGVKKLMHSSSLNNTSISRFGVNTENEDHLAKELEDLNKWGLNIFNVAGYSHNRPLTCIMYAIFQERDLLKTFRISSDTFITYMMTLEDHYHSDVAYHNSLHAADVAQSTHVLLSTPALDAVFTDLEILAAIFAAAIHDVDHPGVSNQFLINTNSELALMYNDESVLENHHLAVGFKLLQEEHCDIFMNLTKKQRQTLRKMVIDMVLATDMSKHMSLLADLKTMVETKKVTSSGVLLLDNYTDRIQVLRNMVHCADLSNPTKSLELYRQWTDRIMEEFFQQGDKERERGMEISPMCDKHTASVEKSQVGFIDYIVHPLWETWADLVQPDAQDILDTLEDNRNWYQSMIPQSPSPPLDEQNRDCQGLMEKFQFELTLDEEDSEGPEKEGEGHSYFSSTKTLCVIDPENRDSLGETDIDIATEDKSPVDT
Sequence of Lysosomal acid glucosylceramidase (Homo sapiens) (P04062 whole entry, looked up): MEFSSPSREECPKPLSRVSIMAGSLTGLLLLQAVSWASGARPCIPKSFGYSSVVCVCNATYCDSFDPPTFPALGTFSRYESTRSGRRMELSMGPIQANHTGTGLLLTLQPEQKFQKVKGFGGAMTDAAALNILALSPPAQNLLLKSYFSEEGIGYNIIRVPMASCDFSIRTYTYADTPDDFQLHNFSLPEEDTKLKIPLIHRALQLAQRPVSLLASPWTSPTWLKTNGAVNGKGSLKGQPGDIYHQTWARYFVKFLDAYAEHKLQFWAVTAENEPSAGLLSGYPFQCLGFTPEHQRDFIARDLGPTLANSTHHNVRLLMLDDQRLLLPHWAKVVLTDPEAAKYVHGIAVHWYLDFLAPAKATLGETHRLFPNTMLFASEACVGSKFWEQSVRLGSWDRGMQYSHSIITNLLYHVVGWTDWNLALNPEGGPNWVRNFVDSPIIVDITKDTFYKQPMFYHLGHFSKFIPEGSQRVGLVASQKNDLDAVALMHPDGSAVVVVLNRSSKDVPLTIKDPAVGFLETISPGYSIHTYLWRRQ
Sequence of Glucocorticoid receptor (Homo sapiens) (P04150 whole entry, looked up): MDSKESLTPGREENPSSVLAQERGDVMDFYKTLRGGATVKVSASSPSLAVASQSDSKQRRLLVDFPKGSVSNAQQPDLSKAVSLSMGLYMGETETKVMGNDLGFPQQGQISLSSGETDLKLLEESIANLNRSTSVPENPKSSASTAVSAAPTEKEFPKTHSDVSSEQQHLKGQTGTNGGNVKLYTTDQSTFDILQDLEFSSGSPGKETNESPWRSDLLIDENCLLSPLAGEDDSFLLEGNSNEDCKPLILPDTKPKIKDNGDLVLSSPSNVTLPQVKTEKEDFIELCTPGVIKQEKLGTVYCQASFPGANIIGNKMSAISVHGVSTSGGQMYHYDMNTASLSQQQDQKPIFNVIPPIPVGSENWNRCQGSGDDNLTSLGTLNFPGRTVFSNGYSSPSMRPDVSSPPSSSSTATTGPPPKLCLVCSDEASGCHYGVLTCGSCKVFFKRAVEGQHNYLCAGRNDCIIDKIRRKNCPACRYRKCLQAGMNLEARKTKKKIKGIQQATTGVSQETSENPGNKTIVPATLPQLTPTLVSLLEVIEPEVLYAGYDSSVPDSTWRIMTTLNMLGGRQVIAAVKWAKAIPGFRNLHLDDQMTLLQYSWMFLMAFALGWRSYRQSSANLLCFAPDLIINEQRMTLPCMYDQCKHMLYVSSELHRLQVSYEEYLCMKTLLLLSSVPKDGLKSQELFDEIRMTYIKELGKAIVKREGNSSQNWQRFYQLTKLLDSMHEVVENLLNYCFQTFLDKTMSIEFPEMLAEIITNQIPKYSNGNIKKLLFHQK
Sequence of Cytochrome P450 1A2 (Homo sapiens) (P05177 whole entry, looked up): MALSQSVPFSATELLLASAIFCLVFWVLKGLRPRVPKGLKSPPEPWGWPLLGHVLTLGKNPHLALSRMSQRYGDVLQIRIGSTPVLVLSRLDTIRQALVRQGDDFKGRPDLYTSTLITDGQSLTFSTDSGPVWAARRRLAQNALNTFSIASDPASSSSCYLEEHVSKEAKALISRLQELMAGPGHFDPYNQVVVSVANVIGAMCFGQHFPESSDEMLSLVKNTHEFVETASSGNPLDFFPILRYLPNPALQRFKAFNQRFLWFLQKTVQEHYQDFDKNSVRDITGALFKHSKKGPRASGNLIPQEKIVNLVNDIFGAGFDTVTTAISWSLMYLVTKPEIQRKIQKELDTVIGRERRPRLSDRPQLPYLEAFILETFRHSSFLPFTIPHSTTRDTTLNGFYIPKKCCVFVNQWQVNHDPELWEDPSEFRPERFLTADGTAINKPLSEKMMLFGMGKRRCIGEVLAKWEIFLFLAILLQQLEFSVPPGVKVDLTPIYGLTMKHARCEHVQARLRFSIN
Sequence of Dual specificity protein kinase CLK4 (Homo sapiens) (Q9HAZ1 whole entry, looked up): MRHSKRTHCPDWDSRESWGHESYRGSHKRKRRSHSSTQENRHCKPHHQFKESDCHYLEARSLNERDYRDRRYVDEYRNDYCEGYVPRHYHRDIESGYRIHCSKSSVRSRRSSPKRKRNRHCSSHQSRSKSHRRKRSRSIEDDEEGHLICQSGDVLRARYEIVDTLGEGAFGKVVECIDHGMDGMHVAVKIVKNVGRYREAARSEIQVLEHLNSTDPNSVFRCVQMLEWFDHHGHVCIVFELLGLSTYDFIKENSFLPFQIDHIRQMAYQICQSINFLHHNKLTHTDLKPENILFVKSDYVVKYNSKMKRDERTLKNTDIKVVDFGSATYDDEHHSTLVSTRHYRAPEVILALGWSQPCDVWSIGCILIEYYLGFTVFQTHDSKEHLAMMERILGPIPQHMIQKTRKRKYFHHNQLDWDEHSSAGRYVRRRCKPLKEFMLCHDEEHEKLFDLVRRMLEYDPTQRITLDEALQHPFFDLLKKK

`COc1ccccc1-c1cncnc1N1CCN(C)CC1`: the Potency in assay [1] was > 11.4 µM (inactive); in assay [5] it was > 46 µM (inactive); in [6] it was > 46 µM (inactive); in assay [9], 2.51 µM (active). The values for the activity change, negative = inhibition in [2], in [3] and in assay [11] were 3.96% (inactive), -14.4% (inactive) and 3.21% (inactive), respectively. Besides, the activity, negative = inhibition in [4] is 4.86% (inactive). Moreover, the Potency result in [7], in assay [8], in assay [10], in [12], in [13] and in assay [14] was “inactive” each time. Besides, the Potency result in assay [15] was “inactive”. Moreover, the values for the max response in [11] (setting [18]) and in [11] (setting [19]) were 28% and 29.7%, respectively.
With `COCCn1c(=O)c(-c2cccs2)nc2cnc(N3CCN(C)CC3)nc21`, the Potency in [1] was > 11.4 µM (inactive); in assay [16], 15.8 µM (active); in [5], > 9.22 µM (inactive); in assay [6] it was > 46 µM (inactive); in [17], 2.51 µM (active). Also, the activity, negative = inhibition in assay [4] is 12% (inactive). The Potency result in assay [7], in assay [8], in assay [10], in assay [12], in [13] and in [14] was “inactive” throughout. The Potency entry in assay [15] is “inactive”. For the same compound, in assay [11], the activity change, negative = inhibition was 1.3% (inactive). Further, the max response in assay [11] (setting [18]) was 18.6%; in [11] (setting [19]) it was 19.9%.
Turning to `COc1cccc(Cn2c(=O)c(CCc3ccccc3)nc3cnc(N4CCNCC4)nc32)c1`, the Potency in assay [1] was > 11.4 µM (inactive); in assay [16], 12.6 µM (active); in [5], > 9.22 µM (inactive); in [6], > 46 µM (inactive). Also, the activity change, negative = inhibition in assay [2] is 4.19% (inactive); in assay [3], 19.7% (inactive); in [11], 3.32% (inactive). For the same compound, the activity, negative = inhibition in [4] was -8.25% (inactive). Also, the Potency result in [7], in assay [8], in [10], in [12], in assay [13] and in assay [14] was “inactive” throughout. In addition, in assay [15], the Potency entry is “inactive”. The activation in [17] was 8.93% (inactive). In addition, the max response in [11] (setting [18]) worked out at 9.35%; in assay [11] (setting [19]), 12.1%.
`CN1CCN(c2ncncc2-c2ccccc2Cl)CC1`: the Potency in [1] was > 11.4 µM (inactive); in assay [16] it was 2.51 µM (active); in assay [5], > 46 µM (inactive); in assay [6], > 46 µM (inactive); in assay [9], 1.58 µM (active). Besides, the results for the activity change, negative = inhibition in assay [2] and in assay [11] were -12.3% (inactive) and -1.74% (inactive), respectively. In addition, the activity, negative = inhibition in [4] is -1.1% (inactive). The Potency entry in assay [7], in [8], in [10], in assay [12], in assay [13] and in [14] was “inactive” in each case. Besides, the Potency result in assay [15] is “inactive”. Moreover, in [17], the activation is 4.87% (inactive). For the same compound, the max response in [11] (setting [18]) stood at 8.31%; in assay [11] (setting [19]), 3.53%.
For `FC(F)(F)c1ccccc1-c1cncnc1NCCN1CCOCC1`, the Potency in assay [1] was > 11.4 µM (inactive); in assay [16], 2.51 µM (active); in assay [5], > 46 µM (inactive); in assay [6] it was > 46 µM (inactive); in assay [17], 2.51 µM (active). Also, the activity, negative = inhibition in assay [4] is -11.6% (inactive). Moreover, the Potency entry in assay [7], in [8], in [10], in assay [12], in assay [13] and in assay [14] was “inactive” throughout. For the same compound, the Potency entry in [15] was “inactive”. For the same compound, the activity change, negative = inhibition in [11] is -3.84% (inactive). Moreover, the max response turned out to be 15.3% in [11] (setting [18]) and 13.3% in [11] (setting [19]).
